Data from PubChem BioAssay AID1347072 (National Center for Advancing Translational Sciences (NCATS), 2019).
Among all 44,000 compounds or so, fewer than 10 were called active. Another 2% or so got no clear call; they are omitted. Calls follow the shape of the dose curve; as a rule, active = well fitted curve in the direction sought with a large enough effect; inconclusive = small, poorly fitted or top-dose-only effect, or another doubt; inactive = no such curve, though single readings can be large or run the other way. The list is a sample of the results.

Each compound was assayed against Galactokinase (Homo sapiens) (UniProt P51570) (assay: qHTS Assay for Inhibitors of Human Galactokinase (GALK): NCGC Sytravon Library Screen). Conditions: recombinant GALK, Kinase-Glo ATP luminescence, 1 h; series mostly up to 57.5 µM.
Source text: Inherited deficiency of galactose-1-phosphate uridyltransferase (GALT) can result in a potentially lethal disorder called Classic Galactosemia (OMIM 230400). Several lines of evidence indicate that an elevated level of galactose-1-phosphate (gal-1-p), the product of galactokinase (GALK), is a major, if not sole, pathogenic mechanism in patients with classic galactosemia. Therefore, finding inhibitors of GALK is a potential novel therapy for this inherent metabolic disease and is the long term goal of this project. This screen is run against the NCGC Sytravon compound library collection. GALK (provided by Kent Lai) was assayed using ATP and D-(+)-Galactose (Sigma-Aldrich cat# G0750) as substrates. Promega Kinase-Glo Plus technology was used to detect kinase activity. Reactions with and without GALK were used as negative and positive controls together with Protein Tyrosine Phosphatase CD45 inhibitor (EMD Bioscience cat# 540215) which is shown to inhibit GALK activity. Decrease in activity corresponds to inhibition of the enzyme is the desired outcome for this assay. NIH Molecular Libraries Probe Production Network [MLPCN] NIH Chemical Genomics Center [NCGC] Grant: R03 MH085689-01 PI Name: Kent Lai Ph.D., University of Utah
NCGC Assay Protocol Summary: Three uL/well of ATP-buffer solution (35 uM ATP, 20mM HEPES pH8.0, 5 mM MgCl2, 60 mM NaCl, 1 mM DTT, 0.01% BSA final concentration) was dispensed into 1536-well, assay plates (Greiner, solid white medium-binding plates) with Aurora Discovery BioRAPTR Flying Reagent Dispenser (FRD; Beckton-Dickenson). Compound solution (23 nL) was transferred to the assay plate using the Kalypsys 1536-pin tool. One uL/well GALK-galactose solution (5 nM GALK, 100 uM galactose, 20 mM HEPES pH8.0, 5 mM MgCl2, 60 mM NaCl, 1 mM DTT, 0.01% BSA final concentration) was then added using the FRD yielding a total kinase reaction volume of 4 uL/ well. After 1 hour of room temperature incubation, 4 uL Kinase-Glo Plus reagent was added for a final assay volume of 8 uL/ well. Luminescence was detected with the ViewLux plate reader (Perkin Elmer, Waltham, MA) after 10 min incubation using a 1 sec exposure time and 2x binning.

Chain of Galactokinase (Homo sapiens) (P51570 whole entry, looked up): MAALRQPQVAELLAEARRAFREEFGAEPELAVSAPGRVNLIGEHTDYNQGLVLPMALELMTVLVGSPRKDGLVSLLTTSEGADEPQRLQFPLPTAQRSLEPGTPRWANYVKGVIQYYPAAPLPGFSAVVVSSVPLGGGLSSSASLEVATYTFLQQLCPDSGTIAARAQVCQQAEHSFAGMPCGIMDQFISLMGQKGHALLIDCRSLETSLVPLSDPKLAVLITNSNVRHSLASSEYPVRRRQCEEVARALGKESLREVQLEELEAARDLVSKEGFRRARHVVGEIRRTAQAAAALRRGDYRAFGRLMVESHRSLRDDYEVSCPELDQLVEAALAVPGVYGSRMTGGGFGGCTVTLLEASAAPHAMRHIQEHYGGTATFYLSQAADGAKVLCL

outcome, inactive:
COC(=O)c1cnc(N2CCN(c3ccccc3OC)CC2)c2ccccc12
CN1c2ccc(Cl)cc2-c2nc(SCC(=O)Nc3cc(F)ccc3F)ncc2S1(=O)=O
COc1ccc(Nc2cc(C(=O)NCCCN(C)c3ccccc3)c3ccccc3n2)c(OC)c1
COc1cccc(CNC(=O)C(=O)NCC(c2cccs2)S(=O)(=O)c2ccccc2)c1 (stereo not drawn)
Cc1cccc(-n2ncc(C(=O)N3CCN(c4ccc(Cl)cc4)CC3)c2C2CCN(C(=O)OC(C)(C)C)CC2)c1
COc1ccc(NC(=O)CCNS(=O)(=O)c2ccc3c(c2)CCCC(=O)N3)cc1Cl
Cc1cccc(N(C)C(=O)c2cc(S(=O)(=O)N3CCCCC3)c[nH]2)c1
CCOC(=O)c1c(SCC(=O)Nc2cccc(C)c2C)nc(=O)[nH]c1C
CCc1ccc(NC(=O)C2CCCN2S(=O)(=O)c2ccc3nc(-c4ccccc4)[nH]c3c2)cc1 (stereo not drawn)
COC(=O)c1scc(-c2ccccc2)c1S(=O)(=O)Nc1ccccc1
CC1CCN(S(=O)(=O)c2ccc3c(c2)N(CC(=O)NCc2ccccc2Cl)C(=O)CO3)CC1
COc1ccc(N2CCN(C3=NS(=O)(=O)C(c4cccc(Br)c4)=C3C)CC2)cc1
CCOc1ccc(CNC(=O)CCc2c(C)nn(-c3ccc(N4CCCCC4)nn3)c2C)cc1
COc1ccc(OC)c(-c2nc(C(N)=O)c3c(n2)n(-c2ccc4c(c2)OCO4)c(=O)n3C)c1
O=C(NCc1ccc(F)cc1)c1ccc2nc(N3CCCCC3)sc2c1
COc1cc(OC)c(C2C=C(C(=O)O)Nc3ncnn32)cc1OC (stereo not drawn)
CCOc1cc(/C=C(\C#N)C(=O)Nc2ccccc2C)ccc1OCc1cc(=O)n2nc(CC)sc2n1
O=C(Nc1ccc2nc(SCCOc3ccccc3Cl)sc2c1)c1ccco1
Cc1ccc(-c2nnc(SCC(=O)NCc3ccccc3)nc2-c2ccc(C)cc2)cc1
COc1cc(NC(=O)Cn2c(=O)n(Cc3ccco3)c(=O)c3oc4ccccc4c32)cc(OC)c1
Cc1ccccc1CN1CCC(CNC(=O)c2cc3ccc4cccnc4c3[nH]2)CC1
Cc1cc(C)c2oc(C(=O)Nc3ccc(S(=O)(=O)N(C)c4ccccc4)cc3)cc(=O)c2c1
Cc1ccc(-c2nc(CS(=O)(=O)CC(=O)NCc3ccccc3Cl)c(C)o2)cc1
CC(=O)c1ccc(NC(c2ccc(F)cc2)c2nnc(-c3ccccc3)o2)cc1 (stereo not drawn)
CCOc1ccc(CNC(=O)CCC(=O)N2CCSc3ccccc32)cc1
COCCNC(=O)c1ccc2c(c1)N(Cc1cccc(Cl)c1)C(=O)c1ccccc1S2(=O)=O
COc1cc(NS(=O)(=O)c2ccc3c(c2)OCC(C(=O)N2CCCC2)O3)cc(OC)c1 (stereo not drawn)
CCN(CC)C(=O)CSc1nc2cc3c(cc2c(=O)n1CCCC(=O)NCc1ccc2c(c1)OCO2)OCO3
Cc1oc2c(c1C(=O)Nc1ccc(F)c(F)c1)C1=NCCN1C=N2
O=C(NCC(c1cccnc1)N1CCc2ccccc21)c1cccc(C(F)(F)F)c1 (stereo not drawn)
O=C(CN1c2ccccc2S(=O)(=O)c2ccccc21)Nc1cccc(C(F)(F)F)c1
COc1ccc(NC(=O)CSC2=Nc3ccccc3C3=NC(CC(=O)NCc4ccccc4OC)C(=O)N23)cc1Cl (stereo not drawn)
CCN(CC)CCNC(=O)c1cc2c(=O)oc3ccc(C)cc3c2s1
CCOC(=O)c1cc(-c2ccccc2)n(CCC(=O)Nc2ccccc2CC)c1C
COC(=O)c1sc2ncccc2c1-n1c(C)ccc1C
Cc1ccc2nc(/C(C#N)=C/c3ccccc3F)[nH]c2c1
COCCCNC(=O)C1CCC(CNS(=O)(=O)c2ccc(OC)cc2)CC1 (stereo not drawn)
CCOC(=O)c1c(C)oc2nc(C)nc(N3CCN(c4ccc(OC)cc4)CC3)c12
NS(=O)(=O)c1ccc(CCNC(=O)CCCCCn2c(=O)[nH]c3ccccc3c2=O)cc1
COc1ccc(S(=O)(=O)Nc2cc3c(C(=O)OC(C)C)c(C)oc3c3ccccc23)cc1
COc1ccc(C(=O)CSc2c(C(C)C)cnc3c2c(=O)n(C)c(=O)n3C)cc1
NS(=O)(=O)c1ccc2nc(NC(=O)COc3ccccc3)sc2c1
Cc1ccccc1C(=O)N(Cc1ccc(N(C)C)cc1)CC1CCCO1 (stereo not drawn)
